The source of these data is PubChem BioAssay.

Several values for one entry are separate records, joined by “and”; a condition that tells them apart may be missing. Equal values may be shown once. A structure can be active in one record and inactive in another. Activity calls are given as the source filed them.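 The calls were made as follows, unless noted: active = inhibition at or above 50% relative to wild type and mutant plate controls; inactive = inhibition below 50%.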

Assay [1] can be described thus: inhibitors of mutant huntingtin aggregation, primary screen, imaging, exon1htt(103Q)mCFP cells, high-content imaging (AID 483;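 active = visual image review flags a hit and inhibition of aggregation exceeds 20%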;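 also: compound exposure lasted 3 days before fixation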;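 as to nuclei count: percent of the per-plate median nuclei count of sample wells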). Conditions: exon1htt(103Q)mCFP cell line, aggregate imaging, at 2 µM; inhibition of aggregation: stronger effect = higher value; nuclei count: measured here: cell count, toxicity.
Assay [2] in a line: DUSP6 inhibitors restoring Erk phosphorylation by chemical complementation, primary imaging in DUSP6-transfected HeLa (AID 609;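 active = compounds giving at least 50% inhibition in the cell-based MKP-3 phosphatase rescue imaging test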;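 as to inhibition: phospho-Erk level distribution per well compared with pooled transfected vehicle control wells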). The note with it: HeLa MKP-3 transfected, phospho-Erk imaging KS statistic, at 10 µM, cells stimulated with TPA for 15 min.
Assay [3] concerns the target Dual specificity protein phosphatase 6 (Homo sapiens) (UniProt Q16828). Described as above. The note with it: HeLa MKP-3 transfected, phospho-Erk imaging KS statistic; at 10 µM; stronger effect = higher value; cells stimulated with TPA for 15 min.
Assay [4] addresses Voltage-gated potassium channel subunit beta-2 (Rattus norvegicus) (UniProt P62483). Put plainly: KvBeta enzyme negative modulators, primary screen, biochemical, NADPH fluorescence (AID 622;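 active = fluorescence slope higher than the sample average by over 3 SD, cut at about -0.22 in these data, passing the limit was not always enough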;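 also: slope of raw intensity against log time taken from 70 to 1610 s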). The note with it: recombinant KvBeta, 4-cyanobenzaldehyde reduction, at 10 µM, stronger effect = higher value.
The target is the same in assay [5]. The assay can be described thus: KvBeta positive modulators, primary screen, biochemical, NADPH fluorescence (AID 623;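 active = NADPH fluorescence slope more negative than the mean of all samples by about 3 SD, 99.7% confidence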;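 also: fluorescence intensity change per second fitted from 20 to 320 s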). Conditions: Recombinant KvBeta, NADPH fluorescence decrease slope, 10 min; at 10 µM; stronger effect = lower value.
The target in assay [6] is Alpha-2C adrenergic receptor (Homo sapiens) (UniProt P18825). The assay can be described thus: modulators of alpha2C/GIRK thallium flux, primary screen, cell-based, HEK293 alpha2C/GIRK1/2 (AID 624;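 active = fluorescence slope after compound addition differing from the mean of all screened samples at 99.7% confidence, in either direction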;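 also: slope of fluorescence ratio to pre-addition baseline per second over 15 to 24 s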). Conditions: thallium flux BTC fluorescence, at 10 µM, actives lie on both sides.
Alpha-2C adrenergic receptor (Homo sapiens), sequence (P18825 whole entry, looked up): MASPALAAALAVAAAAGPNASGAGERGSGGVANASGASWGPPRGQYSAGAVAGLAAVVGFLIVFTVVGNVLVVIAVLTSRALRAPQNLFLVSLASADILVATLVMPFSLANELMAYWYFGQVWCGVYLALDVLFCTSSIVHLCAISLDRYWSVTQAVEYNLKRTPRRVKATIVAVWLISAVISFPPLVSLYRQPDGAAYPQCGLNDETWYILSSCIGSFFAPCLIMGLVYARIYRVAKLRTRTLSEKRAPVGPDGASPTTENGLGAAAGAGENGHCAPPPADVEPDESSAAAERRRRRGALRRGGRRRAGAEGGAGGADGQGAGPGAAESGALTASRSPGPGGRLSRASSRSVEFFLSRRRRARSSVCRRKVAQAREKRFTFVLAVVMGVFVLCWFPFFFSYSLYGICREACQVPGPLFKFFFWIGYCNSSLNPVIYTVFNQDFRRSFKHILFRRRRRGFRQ
Assay [7] is described as follows: inhibitors of larval lipid processing in zebrafish, primary screen, whole organism, PED6 fluorescence, gall bladder and intestine (AID 686;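 active = a full or partial loss of lipid-probe fluorescence in the fish gall bladder, intestine or both, judged by eye; inactive = no fluorescence loss, or compound toxic to the fish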;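 also: larvae 5 to 7 days old with five fish per well; signal comes from phospholipase A2 cleavage of quenched PED6 carried via bile; overnight exposure to compound and PED6 before scoring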). The note with it: Zebrafish larvae PED6 lipid processing, fluorescence scoring; screened at 20 µM (by protocol).
Assay [8] in a line: inhibitors of Chlamydomonas gravitaxis, primary screen, whole organism, Chlamydomonas reinhardtii, WT vs cilia-less mutant, absorbance, 96-well (AID 463189).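 Also: 0% = wild type cc124 cells in DMSO and 100% = ciliumless bld1 mutant cells.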 Conditions: OD600 absorbance, 2 days, at 10 µM, stronger effect = higher value.
Assay [9] in a line: inhibitors of Sendai virus-induced IRF3 signaling, primary screen, TLR/RLR signaling modifier project, cell-based, Sendai virus stimulus, luciferase, 10K MLSCN set (AID 602276;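 active = inhibition at or above 50% at 10 µM; inactive = inhibition below 50%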;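 also: firefly luciferase from ISG56 promoter only with Renilla not read in this screen; 0% = Sendai virus plus DMSO and 100% = medium plus DMSO without virus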). The note with it: HEK293 RL24 IRF3 luciferase reporter, at 10 µM, stronger effect = higher value.
A short description of assay [10]: inhibitors of poly I:C-induced TLR3 signaling, primary screen, cell-based, poly I:C stimulus, luciferase, 10K MLSCN set (AID 602277;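 active = inhibition of the reporter signal at or above 50%; inactive = inhibition below 50%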). Conditions: HEK293-TLR3 RL24 IRF3 luciferase reporter, at 10 µM, stronger effect = higher value.
Assay [11] in a line: inhibitors of E-selectin induction by TNFa, primary screen, imaging, HUVEC, immunofluorescence, MLSMR starter and 10KST1 sets (AID 487;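 active = visually confirmed hit in the image check and inhibition above 20%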;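 as to inhibition: signal is fraction of cell area covered by stained E-selectin grains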;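 as to nuclei count: 100% = median nuclei count of all wells on the same plate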). Conditions: HUVEC TNFalpha-induced E-selectin immunofluorescence imaging, at 2 µM; inhibition: stronger effect = higher value; nuclei count: measured here: cell number, toxicity.
The target in assay [12] is Muscarinic acetylcholine receptor M4 (Homo sapiens) (UniProt P08173). Put plainly: compounds altering M4/GIRK thallium flux, either direction, primary screen, M4 allosteric agonist project, cell-based, HEK293 M4/GIRK, BTC-AM (AID 625;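 active = fluorescence slope after compound addition differing from the mean of all tested samples at 99.7% confidence, mostly higher but some lower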;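 also: thallium influx through GIRK channels coupled to M4 in HEK293 cells with BTC-AM dye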). The note with it: at 10 µM, actives lie on both sides.
Muscarinic acetylcholine receptor M4 (Homo sapiens), sequence (P08173 whole entry, looked up): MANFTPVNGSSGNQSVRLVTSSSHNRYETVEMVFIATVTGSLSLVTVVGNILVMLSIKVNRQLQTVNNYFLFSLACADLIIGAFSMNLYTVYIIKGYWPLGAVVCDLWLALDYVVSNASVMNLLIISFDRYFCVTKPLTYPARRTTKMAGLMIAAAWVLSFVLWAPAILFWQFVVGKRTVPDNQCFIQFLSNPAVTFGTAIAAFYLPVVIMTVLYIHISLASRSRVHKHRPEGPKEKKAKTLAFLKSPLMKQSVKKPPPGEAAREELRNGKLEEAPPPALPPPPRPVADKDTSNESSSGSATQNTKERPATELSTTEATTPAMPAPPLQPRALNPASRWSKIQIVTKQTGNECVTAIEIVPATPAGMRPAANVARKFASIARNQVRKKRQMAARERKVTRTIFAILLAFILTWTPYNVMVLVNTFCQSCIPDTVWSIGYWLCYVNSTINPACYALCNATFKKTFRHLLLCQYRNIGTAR
Setting [13] is: measured here: cell density z-score.
Setting [14] is: measured here: nuclear c-Myc green intensity z-score.
Where [15] appears, read: measured here: nuclear pErk red intensity z-score, stronger effect = higher value.

Dual specificity protein phosphatase 6 (Homo sapiens), sequence (Q16828 whole entry, looked up): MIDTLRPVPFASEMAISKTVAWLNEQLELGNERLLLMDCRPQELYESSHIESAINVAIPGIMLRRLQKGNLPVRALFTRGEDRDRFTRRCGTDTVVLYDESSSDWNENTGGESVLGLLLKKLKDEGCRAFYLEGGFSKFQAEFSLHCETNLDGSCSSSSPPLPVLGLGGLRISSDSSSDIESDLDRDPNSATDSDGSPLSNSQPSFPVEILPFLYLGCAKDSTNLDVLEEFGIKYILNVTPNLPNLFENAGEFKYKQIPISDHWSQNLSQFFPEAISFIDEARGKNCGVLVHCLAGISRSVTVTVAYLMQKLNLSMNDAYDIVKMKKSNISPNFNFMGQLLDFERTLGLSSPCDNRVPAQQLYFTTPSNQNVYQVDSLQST
Voltage-gated potassium channel subunit beta-2 (Rattus norvegicus), sequence (P62483 whole entry, looked up): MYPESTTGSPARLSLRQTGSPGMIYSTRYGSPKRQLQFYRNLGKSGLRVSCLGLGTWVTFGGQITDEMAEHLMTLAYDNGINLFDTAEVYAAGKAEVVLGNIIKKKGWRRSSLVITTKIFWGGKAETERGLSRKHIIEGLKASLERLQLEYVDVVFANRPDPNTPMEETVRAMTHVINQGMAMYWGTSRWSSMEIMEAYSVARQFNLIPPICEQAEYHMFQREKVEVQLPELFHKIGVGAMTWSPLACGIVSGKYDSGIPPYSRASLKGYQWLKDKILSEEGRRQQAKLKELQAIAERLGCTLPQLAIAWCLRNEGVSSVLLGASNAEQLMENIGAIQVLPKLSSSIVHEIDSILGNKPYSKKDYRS

Consider `CC(=O)O[C@@]12CO[C@@H]1C[C@H](O)[C@@]1(C)C(=O)[C@H](O)C3=C(C)[C@@H](OC(=O)[C@H](O)[C@@H](NC(=O)OC(C)(C)C)c4ccccc4)C[C@](O)([C@@H](OC(=O)c4ccccc4)[C@H]21)C3(C)C`, for which the inhibition of aggregation in assay [1] was -77% (inactive). In [1], the nuclei count stood at 4.4%. Also, the z-score is -1.36 in [2] (setting [13]), 0.683 in assay [2] (setting [14]) and 1.58 in assay [2] (setting [15]). Further, the inhibition in [3] is -9.66% (inactive); in [8], 22.5% (inactive); in [9], 37.7% (inactive); in assay [10] it was 38.9% (inactive). Besides, the fluorescence slope in assay [4] was -0.48 (inactive). Moreover, the NADPH fluorescence slope in assay [5] is -5.5e-05 (inactive). The slope in assay [6] is 0.00555 (inactive). Besides, the compound was classed as inactive in assay [7].

`CC1(C)S[C@@H]2[C@H](NC(=O)[C@H](N)c3ccccc3)C(=O)N2[C@H]1C(=O)O`: the inhibition was -51.2% (inactive) in [11]; -8.38% (inactive) in assay [3]; -0.692% (inactive) in assay [8]; 7.78% (inactive) in [9]; 28.7% (inactive) in assay [10]. In [11], the nuclei count was determined as 131%. The z-score was -0.832 in [2] (setting [13]), -1.51 in assay [2] (setting [14]) and 1.6 in assay [2] (setting [15]). Further, the fluorescence slope in [4] is -0.459 (inactive). The NADPH fluorescence slope in [5] was 1.8e-05 (inactive). In assay [6], the slope was 0.0053 (inactive). Further, in [7], the compound was classed as inactive.

On to `COc1cc2nc(N3CCN(C(=O)C4CCCO4)CC3)nc(N)c2cc1OC` (configuration not stated), for which, in assay [1], the inhibition of aggregation was -7.9% (inactive). Also, the nuclei count came out at 82% in assay [1] and 105% in [11]. The inhibition in [11] was -29.4% (inactive); in assay [3], 16.8% (inactive); in assay [8] it was 3.5% (inactive) and -0.975% (inactive); in assay [9], 16.1% (inactive); in [10] it was 30.2% (inactive). Further, the z-score in [2] (setting [13]) was 1.01; in assay [2] (setting [14]) it was -0.263; in assay [2] (setting [15]), -0.73. Also, in assay [7], the call was inactive.

Take `CC[C@]1(O)C[C@@H]2CN(CCc3c([nH]c4ccccc34)[C@@](C(=O)OC)(c3cc4c(cc3OC)N(C)[C@H]3[C@@](O)(C(=O)OC)[C@H](OC(C)=O)[C@]5(CC)C=CCN6CC[C@]43[C@@H]65)C2)C1`: the inhibition was -205% (inactive) in [11]; -12.3% (inactive) in assay [3]; -7.31% (inactive) in [8]; 23.8% (inactive) in assay [9]; 90.5% (active) in assay [10]. Moreover, the nuclei count in [11] was 78%. Moreover, the results for the z-score in assay [2] (setting [13]), in assay [2] (setting [14]) and in assay [2] (setting [15]) were -0.32, -0.704 and 1.1, respectively. Besides, the fluorescence slope in [4] is -0.495 (inactive). Moreover, the NADPH fluorescence slope in [5] is -2.5e-05 (inactive). Moreover, the slope in assay [6] was 0.00463 (inactive). The result in assay [7] was inactive.

`O=P(O)(c1ccccc1)c1ccccc1O`: the inhibition in [11] is 2% (inactive); in assay [3] it was 5.57% (inactive); in [8], 28.7% (inactive). For the same compound, in assay [11], the nuclei count is 77.2%. Moreover, the z-score in assay [2] (setting [13]) came to 0.571; in assay [2] (setting [14]), 0.329; in assay [2] (setting [15]), 0.814. The fluorescence slope in assay [4] is -0.452 (inactive); in assay [12], 0.00546 (inactive). In addition, the NADPH fluorescence slope in assay [5] was -1.5e-05 (inactive). In addition, in [7], the call was inactive.

With `COc1ccc(CSc2nnc(C)n2N)cc1Br`, the inhibition in assay [11] was -82.3% (inactive); in assay [3], 13.2% (inactive); in assay [8] it was 5.58% (inactive). Besides, in assay [11], the nuclei count was 182%. In addition, the z-score in assay [2] (setting [13]) was 1.41; in [2] (setting [14]), -2.02; in [2] (setting [15]), 0.078. The fluorescence slope is -0.395 (inactive) in assay [4] and 0.00742 (inactive) in assay [12]. For the same compound, the NADPH fluorescence slope in assay [5] was -5.4e-05 (inactive). For the same compound, the compound was called inactive in assay [7].

Regarding `Fc1ccc(C(c2ccc(F)cc2)N2CCN(C/C=C/c3ccccc3)CC2)cc1`, the inhibition in [11] is -61.3% (inactive); in assay [3], 23.4% (inactive); in assay [8], -8.15% (inactive) and 80.3% (active); in [9], 10.5% (inactive); in assay [10] it was 42.4% (inactive). Also, the nuclei count in assay [11] came to 124%. Further, the z-score is -0.381 in assay [2] (setting [13]), 1.96 in assay [2] (setting [14]) and -1.06 in [2] (setting [15]). The fluorescence slope in assay [4] is -0.463 (inactive). Moreover, the NADPH fluorescence slope in assay [5] is -6.2e-05 (inactive). Further, in [6], the slope was 0.00453 (inactive). Also, the outcome in assay [7] was “inactive; toxic”.

For the compound `COc1ccc(-n2c(C)c(C(C)=O)c3cc(O)ccc32)cc1`, the inhibition is 4.2% (inactive) in [11], 9.39% (inactive) in [3] and 30.2% (inactive) in [8]. For the same compound, the nuclei count in assay [11] amounted to 135%. Moreover, the z-score is -0.551 in assay [2] (setting [13]), -0.198 in assay [2] (setting [14]) and 0.861 in assay [2] (setting [15]). For the same compound, the fluorescence slope in assay [4] was -0.4 (inactive); in assay [12] it was 0.00708 (inactive). For the same compound, the NADPH fluorescence slope in [5] is -4.1e-05 (inactive). For the same compound, in [7], the call was inactive.
